PubChem BioAssay (Tox21)
Several values for one entry are separate records, joined by “and”; a condition that tells them apart may be missing. Equal values may be shown once. Records with an inconclusive call do not appear. Where a call stands in place of a potency, no number is given. Activity calls are given as the source filed them. The call rests on the fitted dose curve.

Target: Acetylcholinesterase (Homo sapiens) (UniProt P22303)
Test: Acetylcholinesterase (AChE) small molecule antagonists: fluorescence cell-based qHTS assay (AID 1347398); further: nearly all actives have a fitted effect of over 50% in size
Details: SH-SY5Y cells; Potency: AChE activity; series mostly up to 115 µM
Excerpt: National Center for Advancing Translational Sciences [NCATS]
Division of Preclinical Innovation [DPI]
U.S. Environmental Protection Agency [EPA]
National Institutes of Environmental Health Sciences [NIEHS]
National Toxicology Program [NTP]
U.S. Food and Drug Administration [FDA]
Acetylcholinesterase (AChE) is the primary cholinesterase in the body that hydrolyzes a key neurotransmitter, acetylcholine. Inhibition of AChE activity can lead to neurotoxicity. Known inhibitors of AChE include organophosphorous pesticides (OP), chemical warfare agents, drugs, and various phytochemicals.
A homogenous cell-based assay using Amplitetrade mark Fluorimetric Acetylcholinesterase Assay Kit *Green Fluorescence* (AAT Bioquest, Sunnyvale, CA) was used to evaluate the chemicals in the Tox21 10K library that inhibit AChE activity. The assay uses Thiolite Green to quantify the thiocholine produced from the hydrolysis of acetylthiocholine by AChE from the SH-SY5Y cells. AChE can hydrolyze acetylthiocholine to create thiocholine. Thiolite Green is fluorescent when reacting with thiocholine. It has spectral properties similar to those of fluorescein. The fluorescence intensity of Thiolite Green is used to measure AChE activity. Its signal can be easily read by a fluorescence microplate reader at Ex/Em = 490/520 nm.
Tox21 Assay Protocol Summary:
For cell-based AChE assay, 2,000 SH-SY5Y cells in 4 uL/well were dispensed into black, clear-bottom 1536-well plates using a Multidrop Combi (Thermo Scientific) dispenser. The assay plates were incubated overnight at 37 C to allow cells to attach to the wells, followed by the transfer of 23 nL compound or DMSO (vehicle control) by a Pintool station (Wako Automation, CA). The plates were incubated for 30 min at 37 C and 5% CO2, followed by the addition of 4 uL of detection cocktail solution (ThioliteGreen, acetylthiocholine) into each well using Flying Reagent Dispenser (Beckman Coulter, CA) and then following 40 min incubation at room temperature. Fluorescent intensity (Ex/Em = 490/520 nm) was measured using an Envision plate reader (PerkinElmer, MA).
Potency means the concentration at half of the fitted maximal effect.

Chain of Acetylcholinesterase (Homo sapiens) (P22303 whole entry, looked up): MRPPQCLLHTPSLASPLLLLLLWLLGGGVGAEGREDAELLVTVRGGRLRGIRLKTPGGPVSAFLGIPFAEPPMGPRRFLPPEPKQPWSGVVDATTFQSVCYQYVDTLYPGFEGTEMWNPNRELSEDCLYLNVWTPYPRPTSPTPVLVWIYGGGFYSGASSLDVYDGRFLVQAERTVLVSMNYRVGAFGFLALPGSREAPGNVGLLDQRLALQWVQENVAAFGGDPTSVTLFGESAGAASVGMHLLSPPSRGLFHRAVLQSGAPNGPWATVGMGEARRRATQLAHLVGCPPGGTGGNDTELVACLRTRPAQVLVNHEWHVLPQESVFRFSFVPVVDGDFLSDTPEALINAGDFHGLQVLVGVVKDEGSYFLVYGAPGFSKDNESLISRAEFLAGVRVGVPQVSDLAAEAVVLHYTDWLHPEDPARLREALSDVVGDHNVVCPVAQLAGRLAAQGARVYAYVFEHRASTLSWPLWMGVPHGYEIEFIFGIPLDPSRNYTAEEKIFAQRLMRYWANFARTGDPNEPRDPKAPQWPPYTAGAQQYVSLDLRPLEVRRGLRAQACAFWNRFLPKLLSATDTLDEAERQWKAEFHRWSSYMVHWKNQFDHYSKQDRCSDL

Row | Structure (SMILES) | Potency
1 | CN(C)NC(=O)CCC(=O)O | inactive
2 | CC12CC1(C)C(=O)N(c1cc(Cl)cc(Cl)c1)C2=O (stereo not given) | inactive
3 | CCCCC(CC)C(=O)Cl (stereo not given) | inactive
4 | N#CN=C(N)N | inactive
5 | C=C(C)C(=O)OCC(CC)CCCC (stereo not given) | inactive
6 | Cc1cccc(N)c1C | inactive
7 | C[C@H]1C(=O)O[C@@H]2CCN3CC=C(COC(=O)[C@](C)(O)[C@]1(C)O)[C@H]23 | inactive
8 | C=CCN=C=S | inactive
9 | O=S(=O)(O)OOS(=O)(=O)O | inactive
10 | FC(F)(F)c1ccc(Cl)cc1 | inactive
11 | Cl/C=C/Cl | inactive
12 | C=CC#N | inactive
13 | CN(C)CCC#N | inactive
14 | Cc1cc(O)ccc1Cl | inactive
15 | Nc1nc(N)nc(NC2CC2)n1 | inactive
16 | OC[C@@H](O)[C@H]1O[C@@H]2O[C@H](C(Cl)(Cl)Cl)O[C@@H]2[C@H]1O | inactive
17 | ClCCOCCCl | inactive
18 | C=CC(=O)OCCCCCC(C)C | inactive
19 | Cc1ccc(N=C=O)cc1N=C=O | inactive
20 | Cc1ccc(O)c(C)c1 | inactive

Row | Structure (SMILES) | Potency
21 | COP(=S)(OC)SCN1C(=O)c2ccccc2C1=O | inactive
22 | O=C(O)Cc1ccccc1 | inactive
23 | [N-]=[N+]=CC(=O)OC[C@H](N)C(=O)O | inactive
24 | CNC(=O)O/N=C/C(C)(C)S(C)=O (stereo not given) | 57.2 nM (active) and 35.4 nM (active)
25 | CCSC(=O)N1CCCCCC1 | inactive
26 | CNCC(O)c1ccc(O)cc1 (stereo not given) | inactive
27 | CC(C)CCCCCCOC(=O)c1ccccc1C(=O)OCCCCCCC(C)C | inactive
28 | Nc1ncc([N+](=O)[O-])s1 | inactive
29 | Cc1cccc(N)c1 | inactive
30 | CN(C)C(=O)Nc1cccc(C(F)(F)F)c1 | inactive
31 | Nc1ccc([As](=O)(O)O)cc1 | inactive
32 | CC[N+](=O)[O-] | inactive
33 | CC(=O)/C=C/c1ccccc1 | inactive
34 | N#Cc1ccccn1 | inactive
35 | CCNc1nc(Cl)nc(NC(C)C)n1 | inactive
36 | C[C@]12CC[C@H](O)CC1=CC[C@@H]1[C@@H]2CC[C@]2(C)C(=O)CC[C@@H]12 | inactive
37 | N#Cc1cccc(C#N)c1 | inactive
38 | OCc1ccco1 | inactive
39 | COC(=O)Nc1cccc(OC(=O)Nc2cccc(C)c2)c1 | inactive
40 | O=C(O)CCCc1ccc(N(CCCl)CCCl)cc1 | inactive
